Most compounds without a hit are left out; they make up all but 5.7% or so of the library.
ClpP mod: qHTS Assay for Activators of ClpP; ATP-dependent Clp protease proteolytic subunit (Bacillus subtilis (strain 168)), P80244; purified B. subtilis ClpP, FRET peptide cleavage, 20 min; Potency, µM (highest dose often 57.5 µM), for the others: top-dose activity change, negative = active; 340,000 compounds, 1.9% hits; active means well fitted falling curve with a large enough effect; inconclusive means small, poorly fitted or top-dose-only effect; inactive means no such curve, though single readings can be large or run the other way; further: potency means the concentration at half of the fitted maximal effect; the source files actives as falling curves though it sought activators and does not explain the sign; nearly all actives have a fitted effect of over 65% in size
Target sequence (P80244 whole entry, looked up): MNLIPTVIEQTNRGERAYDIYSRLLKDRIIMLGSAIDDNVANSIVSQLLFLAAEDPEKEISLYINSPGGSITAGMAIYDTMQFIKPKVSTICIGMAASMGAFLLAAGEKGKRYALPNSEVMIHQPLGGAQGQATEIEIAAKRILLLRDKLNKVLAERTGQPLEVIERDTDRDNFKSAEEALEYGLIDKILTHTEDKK
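Buffer: 100 mM Tris/HCl pH8, 100 mM KCl, 0.05% low protease BSA, 2.5% glycerol, 0.01% Tween-20. ClpP 10 microg/mL final; 20 min RT; delta FRET normalized to ADEP and DMSO controls.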
GLP-1R inv ag: GLP-1 receptor (human) inverse agonism. HEK293 GLP-1R CRE-luciferase, luminescence, 24 h; GLP-1R form is constitutively active. Potency, µM (series often up to 38.3 µM), without a hit: top-dose activity change, negative = inhibition, hits mostly inhibitors. 410,000 compounds, 1.6% hits; further: potency means the concentration at half of the fitted maximal effect; on the % scale 0 is the no-effect control and ±100 the full control effect; nearly all actives have a fitted effect of over 55% in size
Target sequence (P43220 whole entry, looked up): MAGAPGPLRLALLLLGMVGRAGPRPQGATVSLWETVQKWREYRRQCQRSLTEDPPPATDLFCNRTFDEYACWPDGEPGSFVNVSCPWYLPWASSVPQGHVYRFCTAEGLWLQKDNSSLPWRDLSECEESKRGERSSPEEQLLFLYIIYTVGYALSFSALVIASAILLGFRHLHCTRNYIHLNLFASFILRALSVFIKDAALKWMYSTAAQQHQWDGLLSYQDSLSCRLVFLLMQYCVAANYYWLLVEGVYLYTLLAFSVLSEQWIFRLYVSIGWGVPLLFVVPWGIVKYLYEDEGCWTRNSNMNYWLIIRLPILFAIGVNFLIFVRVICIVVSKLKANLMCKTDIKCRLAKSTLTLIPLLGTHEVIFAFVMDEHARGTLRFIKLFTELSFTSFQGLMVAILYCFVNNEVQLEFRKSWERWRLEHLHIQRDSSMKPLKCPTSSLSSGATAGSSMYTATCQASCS
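Readout was luciferase luminescence, measured 12 min after detection reagent at room temperature. Beforehand, GLP-1R reporter HEK293 cells had sat 12 h, then received compounds for 24 hr at 37 deg C.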
DRD3 antagonist: D3 dopamine receptor (human) antagonism | P35462 | D3R cells, DiscoveRx beta-arrestin luminescence, antagonist mode; stronger effect = lower value | max response, negative = inhibition, % | 360,000 compounds, 2.5% hits | AID 652054; in the data active means max response below about -50%; inconclusive means no clear call, values can overlap the other calls; further: on the % scale 0 is the no-effect control and ±100 the full control effect
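Cells plated overnight at 1500 cells/well, then exposed to library compounds with dopamine controls for 90 minutes at 37 degrees C. DiscoveRx reagent added for 30–60 minutes at room temperature; luminescence read, quantitative HTS format.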
HEK293 tox: cytotoxic in the GLP-1 receptor inverse agonist counter-screen | HEK293 cAMP-luciferase reporter cells, luminescence, 24 h | Potency, µM (titrated, usually from 38.3 µM), inactives show top-dose activity change, negative = inhibition, most hits filed as inhibitors | 410,000 compounds, 0.13% hits;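 further: loss of luciferase light is scored as toxicity; potency means the concentration at half of the fitted maximal effect; on the % scale 0 is the no-effect control and ±100 the full control effect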
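To flag toxic compounds, the library was rerun on cells for 24 hr at 37 deg C and 5% CO2. Viability-linked luminescence was captured 12 min after adding luciferase detection reagent.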
GLP-1R agonist: GLP-1 receptor (human) agonism; P43220; HEK293 GLP-1R CRE-luciferase, luminescence, 4-6 h; cells express a hypersensitive GLP-1R form; Potency, µM (top dose mostly 45.6 µM), inactives show at the highest dose activation, usual class: activators; 380,000 compounds, 0.007% hits; AID 624172; further: potency means the concentration at half of the fitted maximal effect; % of control where 0% means no effect
DRD3 agonist: activates the human D3 dopamine receptor; P35462; D3R DiscoveRx beta-arrestin cells, luminescence, 90 min; 410,000 compounds, 0.58% hits; max activation, %; in the data active means max activation above about 30%; further: 0% is about no effect
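Agonist mode: compounds and dopamine controls were applied to plated cells for 90 min at 37 degrees C after an overnight attachment at 1500 cells/well. Luminescent read-out followed 30 - 60 minutes at room temperature with DiscoveRx detection reagent.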
* = called active by the depositor; ? = inconclusive; nt = no result given; [ ] = remark or other dose. Unless noted, the call rests on the fitted dose curve; in most records, active means well fitted curve in the direction sought with a large enough effect; inconclusive means small, poorly fitted or top-dose-only effect, or another doubt; inactive means no such curve, though single readings can be large; an effect the other way counts as inactive or inconclusive.

SMILES	ClpP mod	GLP-1R inv ag	DRD3 antagonist	HEK293 tox	GLP-1R agonist	DRD3 agonist
COc1ccc(-c2cnn3c4c(c(C)nc23)CCN4C(C)C)cc1OC	5%	0%	33	0%	21%	41*
Cc1cc(C)n(-c2nc3ccccc3nc2N2CCCCCC2)n1	1%	6.3µM*	0	50%	1%	2
Cc1cccc(NS(=O)(=O)c2cccc(C(=O)NCC(C)(C)N3CCOCC3)c2)c1	-2%	-11%	-81*	2%	2%	7
CC1(C)Cc2c(c(N3CCOCC3)nc3sc(C#N)c(N)c23)CS1	28µM*	3%	29	7%	12%	1
CC1CCN(C(=S)NC(=O)c2ccccc2)CC1	1%	?	9	?	-7%	6
COc1cccc(NC(=O)NCCC2=CCCCC2)c1	0%	?	-9	-22%	10%	-2
Cc1cccc(C)c1N1CCN(CCn2c(=S)[nH]c3ccccc3c2=O)CC1	-1%	20%	-69*	0%	8%	-2
COCCNC(=O)c1cc(-c2ccccc2)sc1N	?	26%	-13	-3%	nt	-1
Cn1nnc2c(NCc3ccco3)nccc21	16µM*	23%	8	0%	-1%	2
Cc1ccc(CNC(=O)CCCc2cn(C)c3ccccc23)cc1	28µM*	-27%	-26	1%	2%	-1
CC1CCN(C(=O)c2ccccc2SCC(=O)NCC2CCCCC2)CC1	22µM*	?	12	10%	8%	3
Cn1cnc([N+](=O)[O-])c1Sc1nc(N)nc2c1ncn2Cc1ccccc1	32µM*	-23%	2	-43%	-1%	5
O=C(NC(c1ccc(Cl)cc1)c1cnccn1)C1CCN(CCCOc2ccccc2)CC1 (stereo not drawn)	-1%	?	-84*	-18%	-5%	-13
COc1cc(OC)c2c(C)c(Cl)c(=O)oc2c1	2.8µM*	34%	18	-3%	-3%	-4
CC(/C=N/Nc1nnc(C)c(=O)[nH]1)=C\c1ccccc1	-1%	30%	-23	-7%	-4%	-5
O=c1c(N=Nc2ccccc2)c[nH]n1-c1ccccc1	0%	7%	-62*	-12%	3%	-19
CCCCCC(=O)N(O)C1CC(=O)N(c2ccccc2)C1=O (stereo not drawn)	1%	4%	-86*	-1%	4%	-4
COC(=O)c1ccccc1NC(=O)CN1CCc2ccccc2C1	0%	?	-15	3%	17%	-4
Cc1cc(N(C)C)ccc1/C=C/c1ccnc2ccccc12	-1%	nt	nt	nt	nt	nt
CCOc1ccc(N(C(C)=O)c2nc(C)cc(C)c2C#N)cc1	25µM*	15%	-15	-2%	1%	4
CCN(Cc1ccc(OC)c(F)c1)C(=O)CCl	nt	3.2µM*	12	-18%	0%	3
CC(C)C[C@H]1CNC(=O)C(=O)N1CC1CCN(CC2CCC(C(C)(C)C)CC2)CC1 (stereo partly drawn)	0%	-16%	-57*	7%	1%	-35
Cc1ccc2nc(/C(C#N)=C\c3cc(C)n(-c4cccc([N+](=O)[O-])c4)c3C)[nH]c2c1	-1%	-3%	-53*	3%	1%	-62
c1ccc(CN2CCC(Nc3ncnc4sccc34)CC2)cc1	nt	14%	?	9%	2%	-19
COc1ccc(N2C(=O)c3ccccc3NC2c2ccc(OC)c(Cn3nnc4ccccc43)c2)cc1 (stereo not drawn)	32µM*	3%	39	-15%	15%	6
SMILES	ClpP mod	GLP-1R inv ag	DRD3 antagonist	HEK293 tox	GLP-1R agonist	DRD3 agonist
CC(=O)Nc1ccc(-c2csc(NC(=O)Cc3cccc(F)c3)n2)cc1	nt	11µM*	-12	8%	11%	-7
CCc1ccc(-c2nc(SCC(=O)NCC3CCCO3)c(-c3ccc(C)cc3)[nH]2)cc1 (stereo not drawn)	32µM*	-18%	nt	2%	nt	-4
O=C(CCC1CCCC1)N1CCc2c([nH]c3ccccc23)C1c1ccc(Cl)cc1 (stereo not drawn)	-4%	3.2µM*	nt	13%	nt	-12
CCOc1ccccc1NC(=O)C1CCN(S(=O)(=O)Cc2ccccc2)CC1	0%	-9%	nt	-1%	nt	3
COc1cc2nc(N(C)C)nc(NC3CCN(C)CC3)c2cc1OC	4%	nt	nt	nt	nt	nt
CCc1ccc([C@@H]2C[C@H]3CN(Cc4ccccc4OC)C(=O)[C@]34CCCN24)cc1	nt	13µM*	2	-7%	8%	-18
CS(=O)(=O)c1ccccc1-c1nnc(-c2ccc(Cl)cc2)o1	nt	8%	2	1%	10%	2
CN(C)c1ccc(/C=C2\C=Cc3ccccc32)c(Cl)c1	1%	nt	nt	nt	nt	nt
CC1(C2CC2)NC(=O)N(CC(=O)Nc2ccc(OC(F)F)cc2)C1=O (stereo not drawn)	0%	-18%	18	-12%	0%	2
COc1ccc(CNC(=O)c2cc3cccc4c3n2CC(C)S4)cc1OC (stereo not drawn)	32µM*	-11%	nt	-1%	nt	5
CCC(C)NCCCOc1c(C)cc(C)cc1Br (stereo not drawn)	6%	?	-54*	7%	5%	-4
COc1ccc(-c2cn3cc(Cl)ccc3n2)cc1OC	?	30%	-27	8%	?	-1
CCc1c(C)nc2cc(-c3ccc(OC)c(OC)c3)nn2c1NCC1CC1	?	0%	86	-30%	-15%	38*
Cc1cc(NC(=O)NC(=O)c2ccccc2NC(=O)CN)ccc1Oc1ncc(Br)cn1	18µM*	?	-10	?	0%	9
Cc1cc(Nc2cccc(Cl)c2)nc2ccc(NC(=O)c3cccnc3)cc12	-24%	?	nt	?	-6%	0
N#CC(C#N)c1ccnc2ccccc12	-2%	?	2	2%	-3%	3
Brc1cccc(OCCN2CCOCC2)c1	-4%	12%	?	1%	0%	8
Cc1ccc(NC(C(=O)c2ccccc2)c2ccccc2)cc1 (stereo not drawn)	nt	?	1	-13%	7%	-6
Cc1ccc(C2N(C)C(=O)c3ccccc3N2C)cc1 (stereo not drawn)	1%	?	12	-10%	16%	12
NC(=S)NN=C(c1ccc(F)cc1)C1CC1	-2%	?	-29	10µM*	-5%	-10
Cc1ccc(CNC(=O)C(C)n2c(=O)cc(-c3ccccc3)c3c(C)nn(C)c32)cc1 (stereo not drawn)	4%	?	nt	-2%	nt	-4

High-throughput results (PubChem BioAssay)
